Measurements from PubChem BioAssay (NCATS).
A number with no mark means an inactive call. Records with an inconclusive call do not appear. The source made the active and inactive calls. Unless noted, calls follow the shape of the dose curve; as a rule, active = well fitted curve in the direction sought with a large enough effect; inconclusive = small, poorly fitted or top-dose-only effect, or another doubt; inactive = no such curve, though single readings can be large; an effect the other way counts as inactive or inconclusive.

Assays:
[1] = target: Lysosomal acid glucosylceramidase (Homo sapiens) (UniProt P04062); assay: Glucocerebrosidase-p2 (AID 348; in the data active = potency below about 10 µM; also: potency is read from the fitted curve at half-maximal effect); conditions: purified GBA, blue fluorogenic substrate, 40 min
Summary of the method: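 Normal human glucocerebrosidase (0.2 nM) with blue fluorogenic substrate (80 uM final) in citrate/phosphate pH 5.9 with 10mM sodium taurocholate, 0.01% tween-20; 40 min RT, NaOH/glycine stop; fluorescence Ex 365/Em 440; AC50 from a titration from 0.6 nM upwards.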

[2] = AP1 Signaling Pathway (AID 357; active = well fitted curve in either direction with a large enough effect, not every such curve was filed as active;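 also: ME-180 reporter cells stimulated with EGF at its EC50 level; % is scaled to controls: 0 for no effect and ±100 for the full control effect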); conditions: ME-180 AP-1-bla reporter, EGF-induced, beta-lactamase ratio, 5 h; at 7.69 µM (top of the series) unless noted
Summary of the method: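 Cells are seeded overnight, exposed to compound titrations and an EC50 level of EGF for 5 hours at 37 °C, then loaded with CCF4 dye for 2.5 hours. Beta-lactamase activity under the AP-1 element is read as a blue/green ratio.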

[3] = target: Cytochrome P450 1A2 (Homo sapiens) (UniProt P05177); assay: p450-cyp1a2 (AID 410; calls by dose curve; also: potency is read from the fitted curve at half-maximal effect); conditions: recombinant CYP1A2, luciferin-ME demethylation, luminescence; series mostly up to 57 µM
Summary of the method: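 O-Demethylation of luciferin 6' methyl ether by human CYP1A2 is monitored as luciferase luminescence. Substrate sits at Km (100uM); enzyme is 20nM. Values are scaled to 57 uM furafylline as maximal inhibition.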

[4] = NFAT Signaling Pathway (AID 444; active = well fitted curve in either direction with a large enough effect, not every such curve was filed as active;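 also: carbachol stimulus at about its EC50 of 1 µM final; % is scaled to controls: 0 for no effect and ±100 for the full control effect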); conditions: Jurkat NFAT-bla M1, carbachol, beta-lactamase ratio, 5 h; at 7.69 µM (top of the series) unless noted
Summary of the method: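 Jurkat cells with NFAT-driven β-lactamase reporter and co-expressed M1 receptor, stimulated with carbachol (final 1 uM, ~EC50), compound titration, 5 h at 37 °C. CCF4 loaded 1 h at RT; 460/530 nm ratio gave %activity and AC50.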

[5] = Stat Signaling Pathway (AID 446; active = well fitted curve in either direction with a large enough effect, not every such curve was filed as active;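 also: ME-180 cervical cancer cells given 40 pM IL-6 alongside compound; SIE-controlled beta-lactamase reporter measured as 460/530 nm FRET emission ratio; % is scaled to controls: 0 for no effect and ±100 for the full control effect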); conditions: ME-180 SIE beta-lactamase reporter, IL-6 stimulated, 5 h; at 7.69 µM (top of the series) unless noted
Summary of the method: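 Normalization used AC90 stimulation (300 pM IL-6) and AC90 inhibition (125 nM pan-JAK inhibitor at 40 pM IL-6). The underlying signal is SIE-driven beta-lactamase in ME-180 cells after 5 h IL-6 exposure with compound.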

[6] = target: Glucocorticoid receptor (Homo sapiens) (UniProt P04150); assay: GR-GFP Redistribution (AID 450;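 active = compounds whose dose series gives a full or clear partial fitted curve of increased nuclear translocation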; also: potency is read from the fitted curve at half-maximal effect); conditions: U2OS GR-GFP nuclear translocation, laser cytometry, 2 h
[7] = target: Mitogen-activated protein kinase 10 (Mus musculus) (UniProt Q61831); assay: JNK3 AlphaScreen Assay (AID 530; active = well fitted curve in either direction with a large enough effect, not every such curve was filed as active;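 also: kinase came from lysate of stimulated human HepG2 cells; signal reports phosphorylation of biotinylated GST-cJun 1-79 at Ser73 with 10 µM ATP; % is scaled to controls: 0 for no effect and ±100 for the full control effect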); conditions: JNK3 lysate, c-Jun phosphorylation; series mostly up to 57.1 µM
Summary of the method: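 Activity was read by AlphaScreen after JNK3-containing HepG2 lysate (cytokine pre-activated) phosphorylated biotinylated GST-cJun with 10 uM ATP at room temperature. Phospho-Ser73 cJun antibody with Protein-A acceptor beads provided detection.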

[8] = target: Cytochrome P450 2C9 (Homo sapiens) (UniProt P11712); assay: qHTS Assay for Inhibitors and Substrates of Cytochrome P450 2C9 (AID 883); conditions: recombinant CYP2C9, luciferin-H luminescence, 60 min; series mostly up to 57.1 µM; also: potency is read from the fitted curve at half-maximal effect; nearly all actives have a fitted effect of over 60% in size
Summary of the method: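 Signal: luciferase luminescence reporting luciferin produced by CYP2C9. Conditions: 10nM enzyme, Luciferin-H 100uM at KM, 25mM KPO4, 37C, 60 min NADPH-driven reaction. Reference: 57uM sulphaphenazole as 100% inhibition.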

[9] = target: Cytochrome P450 3A4 (Homo sapiens) (UniProt P08684); assay: qHTS Assay for Inhibitors and Substrates of Cytochrome P450 3A4 (AID 884); conditions: recombinant CYP3A4, Luciferin-PPXE luminescence; series mostly up to 57.1 µM; also: potency is read from the fitted curve at half-maximal effect; nearly all actives have a fitted effect of over 50% in size
Summary of the method: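 Luminescent readout of luciferin produced by CYP3A4 (20 nM) dealkylation of Luciferin-PPXE, 25 uM (its KM). NADPH-driven reaction ran 60 min at RT after 10 min compound preincubation; data scaled to 57 uM ketoconazole as 100% inhibition.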

[10] = target: Cytochrome P450 2C19 (Homo sapiens) (UniProt P33261); assay: qHTS Assay for Inhibitors and Substrates of Cytochrome P450 2C19 (AID 899); conditions: recombinant CYP2C19, luciferin-H EGE luminescence; series mostly up to 57.1 µM; also: potency is read from the fitted curve at half-maximal effect; nearly all actives have a fitted effect of over 60% in size
Summary of the method: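 Signal comes from luciferase acting on luciferin released by CYP2C19-mediated hydroxylation of Luciferin-H EGE, 10uM (KM). Assay mix: 5nM enzyme, 50mM KPO4; 60 min at 37C with NADPH regeneration. Data normalized against 57uM ketoconazole.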

[11] = target: Dual specificity protein kinase CLK4 (Homo sapiens) (UniProt Q9HAZ1); assay: qHTS Assay for Inhibitors of CDC-like Kinase 4 (Kinase-Glo Assay) (AID 1770); conditions: recombinant Clk4, Kinase-Glo ATP depletion luminescence; series mostly up to 66.7 µM; also: nearly all actives have a fitted effect of over 65% in size; also: potency is read from the fitted curve at half-maximal effect
Summary of the method: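 Readout: Kinase-Glo luminescence from ATP left after a 4.5 h room-temperature reaction of 25 nM Clk4 with 100 uM RS peptide and 1 uM ATP (final). Buffer: 25 mM Tris pH 7.5, 10 mM MgCl2.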

[12] = target: Dual specificity protein kinase CLK4 (Homo sapiens) (UniProt Q9HAZ1); assay: qHTS Assay for Inhibitors of CDC-like Kinase 4 (ADP-Glo Assay) (AID 1771); conditions: recombinant CLK4, ADP-Glo luminescence; series mostly up to 80 µM; also: nearly all actives have a fitted effect of over 70% in size; also: potency is read from the fitted curve at half-maximal effect
Summary of the method: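 Compounds are pin-transferred onto substrate mix (100 uM RS peptide, 1 uM ATP), then 25 nM Clk4 is added. After 1 hr at room temperature, ADP-Glo reagent runs 45 min, detection reagent 30 min, then luminescence is read.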

[13] = target: Dual specificity protein kinase CLK4 (Homo sapiens) (UniProt Q9HAZ1); assay: qHTS Assay for Inhibitors of CDC-like Kinase 4 (ADP-FP Assay) (AID 1795); conditions: Transcreener ADP fluorescence polarization; series mostly up to 50 µM; also: nearly all actives have a fitted effect of over 60% in size; also: potency is read from the fitted curve at half-maximal effect
Summary of the method: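 FP readout: Orange Transcreener ADP2 tracer (4 nM) plus ADP antibody, read after 30 min at room temperature. Kinase step: 6.25 nM Clk4, 100 uM RS peptide, 1 uM ATP, pH 7.5, 1 h.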

[14] = target: Ubiquitin carboxyl-terminal hydrolase 1 (Homo sapiens) (UniProt O94782); assay: Inhibitors of USP1/UAF1: Pilot qHTS (AID 504865); conditions: purified USP1/UAF1, Ub-rhodamine cleavage fluorescence; series mostly up to 54.9 µM;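 also: rhodamine fluorescence freed from ubiquitin-rhodamine substrate followed over time; top concentration of the series differs between compounds; % is scaled to controls: 0 for no effect and ±100 for the full control effect; nearly all actives have a fitted effect of over 35% in size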
Summary of the method: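 1nM USP1/UAF1 + cpd, 15 min RT; start w/ Ub-Rho 150nM final; kinetic FL 480/540 nm, 6 reads q60 s. Buffer 50mM HEPES pH 7.8, 0.5mM EDTA, 1mM TCEP, 0.01% Tween-20, 0.1 mg/ml BSA.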

[15] = Primary qHTS for small molecule stabilizers of the endoplasmic reticulum resident proteome: Secreted ER Calcium Modulated Protein (SERCaMP) assay (AID 1508630); conditions: SH-SY5Y GLuc-SERCaMP (Gaussia luciferase released on ER calcium loss) secretion, thapsigargin, luminescence; series mostly up to 38.4 µM; also: % is scaled to controls: 0 for no effect and ±100 for the full control effect
Summary of the method: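 The SH-SY5Y reporter protocol was run at 3 concentrations up to 38.3 uM (primary) or 11 concentrations (follow-up): 16 h compound, 100 nM thapsigargin for 4 h, then extracellular luciferase luminescence.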

[16] = target: Glucocorticoid receptor (Homo sapiens) (UniProt P04150); assay: GR-EFC Redistribution (AID 451; calls by dose curve; also: potency is read from the fitted curve at half-maximal effect); conditions: CHO-K1 GR-EFC translocation, beta-gal luminescence, 2 h
Summary of the method: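 CHO-K1 cells expressing nuclear EA and GR-ED fragments of b-gal; compounds titrated up to 46 uM final, 2 h at 37 C. GR nuclear translocation read as complemented b-gal luminescence after 1 h RT detection.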

[17] = target: Cytochrome P450 3A4 (Homo sapiens) (UniProt P08684); assay: qHTS Assay for Activators of Cytochrome P450 3A4 (AID 885); conditions: recombinant CYP3A4, Luciferin-PPXE luminescence, 60 min; series mostly up to 57.1 µM; also: nearly all actives have a fitted effect of over 65% in size
Summary of the method: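 Human CYP3A4 dealkylates Luciferin-PPXE to luciferin, which luciferase detection converts to light. Substrate was at its KM (25uM), buffer 200mM KPO4, reaction 60 min at RT.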

[18] = target: 3',5'-cyclic-AMP phosphodiesterase 4B (Homo sapiens) (UniProt Q07343); assay: qHTS Assay for Inhibitors of PDE-IV (AID 607; active = well fitted activation curve with a large enough effect in the main read-out, with a control signal flat, not every such curve was filed as active; also: % of control where 0% means no effect); conditions: HEK293 ACTOne CNG channel cells, membrane potential fluorescence; series mostly up to 22.9 µM
Summary of the method: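 HEK293 ACTOne cells with CNG channel (1000/well), endogenous PDE4; membrane potential dye, compounds up to 22.9 uM final. Fluorescence Ex 535/Em 590; RO 20-1724 (100 uM final) as reference.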

[19] = qHTS Assay for Identification of Small Molecule Agonists for Hypoxia Response Element Signaling Pathway (AID 914; active = well fitted activation curve with a large enough effect in the signal ratio, with a control signal flat, not every such curve was filed as active; the % refers to the signal ratio; also: potency is read from the fitted curve at half-maximal effect); conditions: ME-180 (cervical carcinoma) HRE-bla reporter, beta-lactamase ratio, CoCl2, 17 h; activation: stronger effect = higher value
Summary of the method: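 HRE-bla ME-180 cells, overnight plating in Opti-MEM with 0.5% dialyzed FBS; cpd titration + EC50 CoCl2, 17 h, 37 degrees Celsius; CCF4 2.5 h RT; 460/530 nm ratio; AC50.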

[20] = target: Cytochrome P450 2D6 (Homo sapiens) (UniProt P10635); assay: qHTS Assay for Inhibitors and Substrates of Cytochrome P450 2D6 (AID 891); conditions: recombinant CYP2D6, luciferin-ME EGE luminescence; series mostly up to 57.1 µM; also: potency is read from the fitted curve at half-maximal effect; nearly all actives have a fitted effect of over 60% in size
Summary of the method: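 Luminescent read-out of luciferin formed by 5 nM human CYP2D6 demethylating 30 uM Luciferin-ME EGE (Km level) over 60 min at room temperature after NADPH regeneration addition. Data normalized to full inhibition by 1.43 uM quinidine.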

Dual specificity protein kinase CLK4 (Homo sapiens), sequence (Q9HAZ1 whole entry, looked up): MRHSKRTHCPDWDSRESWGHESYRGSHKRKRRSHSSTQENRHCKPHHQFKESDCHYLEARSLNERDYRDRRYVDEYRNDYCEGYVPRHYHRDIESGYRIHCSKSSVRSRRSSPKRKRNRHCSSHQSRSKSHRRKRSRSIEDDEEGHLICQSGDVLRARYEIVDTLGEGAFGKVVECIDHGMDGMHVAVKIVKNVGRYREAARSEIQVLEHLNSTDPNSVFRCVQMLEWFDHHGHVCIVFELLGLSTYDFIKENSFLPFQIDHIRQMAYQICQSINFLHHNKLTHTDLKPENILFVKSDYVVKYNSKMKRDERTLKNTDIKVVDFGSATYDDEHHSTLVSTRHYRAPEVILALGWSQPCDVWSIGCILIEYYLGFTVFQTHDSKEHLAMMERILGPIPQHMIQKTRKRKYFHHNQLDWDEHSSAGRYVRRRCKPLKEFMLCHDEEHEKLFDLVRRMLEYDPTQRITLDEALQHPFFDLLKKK
Cytochrome P450 2C19 (Homo sapiens), sequence (P33261 whole entry, looked up): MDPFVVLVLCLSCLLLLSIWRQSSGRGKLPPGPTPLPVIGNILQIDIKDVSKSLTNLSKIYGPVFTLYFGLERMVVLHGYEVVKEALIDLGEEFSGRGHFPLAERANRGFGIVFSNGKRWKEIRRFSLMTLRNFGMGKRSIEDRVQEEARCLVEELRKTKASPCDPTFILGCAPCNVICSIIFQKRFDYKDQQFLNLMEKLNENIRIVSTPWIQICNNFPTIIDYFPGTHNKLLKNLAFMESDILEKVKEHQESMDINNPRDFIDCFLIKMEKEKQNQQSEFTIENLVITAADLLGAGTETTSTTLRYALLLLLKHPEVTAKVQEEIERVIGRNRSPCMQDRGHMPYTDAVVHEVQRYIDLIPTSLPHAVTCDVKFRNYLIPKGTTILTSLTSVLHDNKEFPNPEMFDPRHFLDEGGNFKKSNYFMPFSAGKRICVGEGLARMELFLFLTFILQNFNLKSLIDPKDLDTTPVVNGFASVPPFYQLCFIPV
3',5'-cyclic-AMP phosphodiesterase 4B (Homo sapiens), sequence (Q07343 whole entry, looked up): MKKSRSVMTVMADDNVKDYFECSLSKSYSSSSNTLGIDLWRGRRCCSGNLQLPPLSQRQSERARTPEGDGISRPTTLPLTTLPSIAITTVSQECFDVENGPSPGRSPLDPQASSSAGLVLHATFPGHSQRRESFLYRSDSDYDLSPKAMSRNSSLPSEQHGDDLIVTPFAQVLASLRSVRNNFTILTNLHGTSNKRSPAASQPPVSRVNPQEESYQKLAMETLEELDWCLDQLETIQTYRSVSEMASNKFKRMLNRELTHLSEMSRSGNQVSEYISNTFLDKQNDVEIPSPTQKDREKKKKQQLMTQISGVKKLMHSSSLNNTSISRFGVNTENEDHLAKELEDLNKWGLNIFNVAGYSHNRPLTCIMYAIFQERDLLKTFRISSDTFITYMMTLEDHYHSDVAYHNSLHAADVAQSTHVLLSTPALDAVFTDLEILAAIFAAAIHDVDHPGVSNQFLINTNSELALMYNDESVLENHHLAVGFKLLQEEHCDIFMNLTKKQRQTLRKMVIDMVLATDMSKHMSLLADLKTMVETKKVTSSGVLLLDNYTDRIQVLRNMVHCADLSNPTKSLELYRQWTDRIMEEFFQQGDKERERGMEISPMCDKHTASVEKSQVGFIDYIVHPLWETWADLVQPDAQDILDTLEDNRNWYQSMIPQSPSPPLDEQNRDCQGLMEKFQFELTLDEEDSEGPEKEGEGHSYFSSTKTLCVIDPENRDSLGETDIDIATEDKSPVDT
Cytochrome P450 3A4 (Homo sapiens), sequence (P08684 whole entry, looked up): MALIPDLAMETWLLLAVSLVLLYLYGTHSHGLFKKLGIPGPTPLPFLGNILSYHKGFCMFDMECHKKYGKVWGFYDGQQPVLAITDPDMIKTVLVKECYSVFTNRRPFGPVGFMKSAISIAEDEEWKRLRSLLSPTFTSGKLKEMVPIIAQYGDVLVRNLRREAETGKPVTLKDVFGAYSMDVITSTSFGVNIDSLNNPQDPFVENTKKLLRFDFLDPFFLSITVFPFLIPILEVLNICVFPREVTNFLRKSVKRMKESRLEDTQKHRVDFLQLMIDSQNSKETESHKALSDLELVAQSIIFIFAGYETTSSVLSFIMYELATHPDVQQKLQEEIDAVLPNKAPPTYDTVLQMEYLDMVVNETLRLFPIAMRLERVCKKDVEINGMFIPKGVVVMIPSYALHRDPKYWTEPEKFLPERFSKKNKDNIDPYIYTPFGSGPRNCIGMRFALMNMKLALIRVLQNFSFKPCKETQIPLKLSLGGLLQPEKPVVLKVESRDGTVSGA
Ubiquitin carboxyl-terminal hydrolase 1 (Homo sapiens), sequence (O94782 whole entry, looked up): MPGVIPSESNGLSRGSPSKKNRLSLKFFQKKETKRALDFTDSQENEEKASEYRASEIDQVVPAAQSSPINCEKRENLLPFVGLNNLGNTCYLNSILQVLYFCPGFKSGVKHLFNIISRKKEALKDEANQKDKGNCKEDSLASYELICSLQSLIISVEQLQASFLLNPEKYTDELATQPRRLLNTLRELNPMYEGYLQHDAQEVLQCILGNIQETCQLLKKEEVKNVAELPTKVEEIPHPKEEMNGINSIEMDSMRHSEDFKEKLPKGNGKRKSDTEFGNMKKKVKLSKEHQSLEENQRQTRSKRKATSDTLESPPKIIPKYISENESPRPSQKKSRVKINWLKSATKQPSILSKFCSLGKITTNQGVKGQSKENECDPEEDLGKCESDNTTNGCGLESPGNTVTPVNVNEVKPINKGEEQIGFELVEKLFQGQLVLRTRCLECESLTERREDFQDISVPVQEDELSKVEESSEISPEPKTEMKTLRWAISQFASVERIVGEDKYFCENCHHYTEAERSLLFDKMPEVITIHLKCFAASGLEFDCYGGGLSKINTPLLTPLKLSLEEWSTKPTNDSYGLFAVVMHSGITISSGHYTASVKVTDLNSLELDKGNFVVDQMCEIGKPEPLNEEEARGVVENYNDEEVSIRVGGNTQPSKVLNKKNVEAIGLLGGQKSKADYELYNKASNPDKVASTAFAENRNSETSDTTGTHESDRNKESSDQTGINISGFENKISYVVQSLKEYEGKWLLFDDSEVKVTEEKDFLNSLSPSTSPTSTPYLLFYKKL
Cytochrome P450 1A2 (Homo sapiens), sequence (P05177 whole entry, looked up): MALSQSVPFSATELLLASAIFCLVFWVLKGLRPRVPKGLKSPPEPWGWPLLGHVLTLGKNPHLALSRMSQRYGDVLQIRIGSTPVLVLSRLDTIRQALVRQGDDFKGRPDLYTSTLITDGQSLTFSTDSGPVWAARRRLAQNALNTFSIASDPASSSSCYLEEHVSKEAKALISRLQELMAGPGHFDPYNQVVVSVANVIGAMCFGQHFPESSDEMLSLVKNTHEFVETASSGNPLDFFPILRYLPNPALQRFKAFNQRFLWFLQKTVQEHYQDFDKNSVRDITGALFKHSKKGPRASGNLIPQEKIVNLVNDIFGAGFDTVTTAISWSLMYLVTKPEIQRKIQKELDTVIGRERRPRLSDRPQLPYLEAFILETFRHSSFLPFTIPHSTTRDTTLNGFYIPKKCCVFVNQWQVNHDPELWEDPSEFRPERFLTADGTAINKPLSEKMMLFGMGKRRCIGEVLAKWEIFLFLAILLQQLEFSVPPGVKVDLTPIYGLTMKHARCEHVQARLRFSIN
Glucocorticoid receptor (Homo sapiens), sequence (P04150 whole entry, looked up, the tested form may be a part): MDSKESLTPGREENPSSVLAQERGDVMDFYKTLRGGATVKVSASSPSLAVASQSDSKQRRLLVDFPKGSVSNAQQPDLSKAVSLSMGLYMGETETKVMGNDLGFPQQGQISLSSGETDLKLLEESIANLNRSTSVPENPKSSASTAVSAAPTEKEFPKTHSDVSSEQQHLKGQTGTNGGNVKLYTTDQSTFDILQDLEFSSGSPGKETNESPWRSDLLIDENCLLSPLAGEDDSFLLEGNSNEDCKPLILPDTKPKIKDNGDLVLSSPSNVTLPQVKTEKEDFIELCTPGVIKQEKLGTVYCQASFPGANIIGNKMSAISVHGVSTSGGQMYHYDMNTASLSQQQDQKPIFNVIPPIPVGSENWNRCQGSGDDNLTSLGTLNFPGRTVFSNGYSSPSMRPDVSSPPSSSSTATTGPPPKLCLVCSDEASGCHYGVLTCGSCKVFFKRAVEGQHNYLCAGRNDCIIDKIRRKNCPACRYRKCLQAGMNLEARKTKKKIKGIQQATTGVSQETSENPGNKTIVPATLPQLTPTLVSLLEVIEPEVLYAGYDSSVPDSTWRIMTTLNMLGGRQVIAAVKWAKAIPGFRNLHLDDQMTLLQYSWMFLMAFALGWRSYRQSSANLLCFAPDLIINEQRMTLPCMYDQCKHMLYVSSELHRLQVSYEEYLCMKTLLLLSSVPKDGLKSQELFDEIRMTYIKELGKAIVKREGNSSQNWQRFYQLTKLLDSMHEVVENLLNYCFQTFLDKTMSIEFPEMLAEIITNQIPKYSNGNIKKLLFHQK
Lysosomal acid glucosylceramidase (Homo sapiens), sequence (P04062 whole entry, looked up): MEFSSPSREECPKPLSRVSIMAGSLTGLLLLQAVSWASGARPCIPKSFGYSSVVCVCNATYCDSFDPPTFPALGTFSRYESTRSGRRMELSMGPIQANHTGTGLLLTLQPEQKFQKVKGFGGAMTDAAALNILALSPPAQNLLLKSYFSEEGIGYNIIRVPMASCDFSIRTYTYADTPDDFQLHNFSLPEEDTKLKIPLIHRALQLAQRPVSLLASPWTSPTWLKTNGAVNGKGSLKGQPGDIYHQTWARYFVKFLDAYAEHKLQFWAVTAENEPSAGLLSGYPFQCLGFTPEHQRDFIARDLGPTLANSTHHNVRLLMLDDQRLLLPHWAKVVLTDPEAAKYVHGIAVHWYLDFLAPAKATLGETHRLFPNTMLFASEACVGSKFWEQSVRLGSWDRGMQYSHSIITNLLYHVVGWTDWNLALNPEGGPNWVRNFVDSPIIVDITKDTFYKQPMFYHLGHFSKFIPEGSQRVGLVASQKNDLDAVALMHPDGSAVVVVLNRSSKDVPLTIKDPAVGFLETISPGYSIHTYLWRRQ

Row | SMILES | Potency [1] [µM] | activity change, negative = inhibition [2] [%] | Potency [3] | activity change, negative = inhibition [4] [%] | activity, negative = inhibition [5] [%] | Potency [6] [µM] | Potency [7] | Potency [8] | Potency [9] | Potency [10] | Potency [11] | Potency [12] | Potency [13] | Potency [14] | outcome [15] | Potency [16] [µM] | Potency [17] | Potency [18] | Potency [19] | Potency [20]
1 | COc1ccccc1CCn1c(=O)c(-c2ccc(F)c(F)c2)nc2cncnc21 | > 11.4 | -18.1 | 2 µM (active) | 1.01 | 10.7 | > 9.22 | inactive | 6.31 µM (active) | 3.16 µM (active) | 1.26 µM (active) | inactive | inactive | inactive | inactive | inactive | – | – | – | – | –
2 | CN(Cc1ccco1)c1ncnc2ccc(-c3ccccc3C#N)cc12 | > 11.4 | -26.1 | 1 µM (active) | 7.18 | 14.4 | > 46 | inactive | – | – | 1.26 µM (active) | 11.2 µM (active) | 7.08 µM (active) | inactive | inactive | inactive | > 46 | inactive | – | – | –
3 | CN(Cc1ccco1)c1ccnc(-c2ccccc2C(F)(F)F)n1 | > 11.4 | 2.94 | 2.51 µM (active) | -8.64 | -4.79 | > 46 | inactive | – | – | 7.94 µM (active) | inactive | inactive | inactive | – | inactive | > 46 | – | inactive | – | –
4 | COCCn1c(=O)c(-c2cccs2)nc2cnc(OC)nc21 | > 11.4 | 6.04 | 2.51 µM (active) | 15.6 | 6.32 | > 9.22 | inactive | – | – | – | inactive | inactive | inactive | inactive | inactive | > 46 | inactive | – | – | –
5 | COCCn1c(=O)c(-c2cccc(Cl)c2)nc2cncnc21 | > 11.4 | -9.58 | 0.631 µM (active) | 12.1 | -4.06 | > 9.22 | inactive | – | – | – | inactive | inactive | inactive | inactive | inactive | > 46 | inactive | – | – | –
6 | CCNc1ncc2nc(-c3cn(C)c4ccccc34)c(=O)n(Cc3ccc(F)cc3)c2n1 | > 11.4 | -5.76 | 15.8 µM (active) | 2.58 | – | > 9.22 | inactive | – | – | – | inactive | inactive | inactive | inactive | inactive | > 46 | inactive | inactive | 2.51 µM (active) | –
7 | COc1ncc2nc(-c3cccs3)c(=O)n(Cc3ccc(F)cc3)c2n1 | > 11.4 | 22.6 | 3.16 µM (active) | 8.73 | – | > 9.22 | inactive | – | 3.16 µM (active) | – | inactive | inactive | inactive | inactive | inactive | > 46 | inactive | inactive | – | –
8 | COc1ccc(CNc2ccnc(-c3c(C)noc3C)n2)c(OC)c1 | > 11.4 | 11.5 | 1.26 µM (active) | 8.32 | 0.0565 | > 46 | inactive | – | 2.51 µM (active) | 1.58 µM (active) | inactive | inactive | inactive | – | inactive | – | inactive | – | – | –
9 | N#Cc1ccccc1-c1ccc2ncnc(NC3CC3)c2c1 | > 11.4 | -12.1 | 0.1 µM (active) | 21.2 | – | > 46 | inactive | – | 2 µM (active) | – | 6.31 µM (active) | 5.62 µM (active) | 7.08 µM (active) | inactive | inactive | > 46 | inactive | – | – | –
10 | CCNc1ncc2nc(-c3cn(C)c4ccccc34)c(=O)n(CCC#N)c2n1 | > 11.4 | -22.2 | 5.01 µM (active) | -4.28 | -12.7 | > 9.22 | inactive | – | – | – | inactive | inactive | inactive | inactive | inactive | > 46 | inactive | – | – | 3.98 µM (active)
11 | COc1ccccc1-c1cncnc1NCc1cnc(C)cn1 | > 11.4 | -7.64 | 20 µM (active) | 2.58 | 4.26 | – | inactive | – | 1.26 µM (active) | – | inactive | inactive | inactive | inactive | inactive | > 46 | inactive | inactive | – | –
12 | COc1ccc(-c2nc3cnc(N(C)C)nc3n(C[C@H]3CCCO3)c2=O)cc1 | > 11.4 | 1.23 | 3.16 µM (active) | -3.89 | 2.75 | > 9.22 | – | – | – | – | inactive | inactive | inactive | inactive | inactive | > 46 | inactive | – | – | –
